In the supplement of paper PMC3334620:
Over roughly 33,000 sequences, “E-score (-0.5 to 0.5)” has its median near -0.041; the highest 2% begin near 0.37. The entries come from a sample that favours the highest values as a whole.

Each sequence was assayed against T1, Ecm22 (UniProt Q05958) (assay: PBM E-score (8-mer binding enrichment) (E-score (-0.5 to 0.5)); higher = stronger / more preferred TF binding). Conditions: protein concentration: 200 nM; construct: GST-full length.
T1 sequence: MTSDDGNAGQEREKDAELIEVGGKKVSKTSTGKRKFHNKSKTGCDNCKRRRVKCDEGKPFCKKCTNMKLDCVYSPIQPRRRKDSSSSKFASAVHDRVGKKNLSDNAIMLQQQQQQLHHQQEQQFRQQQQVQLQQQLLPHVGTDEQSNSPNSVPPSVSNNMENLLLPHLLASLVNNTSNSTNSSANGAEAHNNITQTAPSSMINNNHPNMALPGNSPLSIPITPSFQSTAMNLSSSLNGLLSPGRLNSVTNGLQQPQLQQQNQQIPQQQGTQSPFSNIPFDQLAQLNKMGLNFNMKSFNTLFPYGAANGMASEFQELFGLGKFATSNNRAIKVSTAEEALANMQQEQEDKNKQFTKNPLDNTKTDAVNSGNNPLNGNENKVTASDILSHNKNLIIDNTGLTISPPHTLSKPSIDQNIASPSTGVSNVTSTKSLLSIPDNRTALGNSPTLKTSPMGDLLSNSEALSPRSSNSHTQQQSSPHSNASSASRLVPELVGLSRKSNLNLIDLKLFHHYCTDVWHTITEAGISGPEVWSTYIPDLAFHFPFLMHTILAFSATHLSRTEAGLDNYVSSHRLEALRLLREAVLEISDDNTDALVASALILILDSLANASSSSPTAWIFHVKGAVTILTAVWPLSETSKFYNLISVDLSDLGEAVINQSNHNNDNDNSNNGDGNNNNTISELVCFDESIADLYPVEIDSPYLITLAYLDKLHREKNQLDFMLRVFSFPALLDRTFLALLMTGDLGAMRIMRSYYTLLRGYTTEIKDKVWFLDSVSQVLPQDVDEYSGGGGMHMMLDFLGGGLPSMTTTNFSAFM
Procedure, shortened: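 The E-score, a modified Wilcoxon-Mann-Whitney statistic, was computed by the Universal PBM Analysis Suite for every ungapped eight-base word pooled with its reverse complement. Scans behind it were normalised with masliner after bound GST-tagged yeast transcription factors were detected with fluorescent anti-GST. The proteins, at about 100-200 nM, had been applied to universal all-10-mer Agilent arrays made double-stranded by primer extension.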

Sequence	PBM E-score
ACGATACT	0.313
CAGCCGGC	0.0272
AGAGGGGG	-0.0644
GCAAATGA	0.0372
CCGTTCCG	0.441
AGTACCAC	0.0416
ACCTCGTC	0.17
GCATCGGA	0.126
GATCGTCC	-0.0538
AGACGAAT	0.0921
CTGTTGCC	-0.265
AGACATTG	-0.268
CTACGGCA	0.1
CGATACGA	0.454
ACGGCCCG	0.208
ACGAGCAA	0.288
GACGATTA	0.0551
AAACTGAC	0.00573
ACACGGGC	-0.0743
ATAGTATC	0.127
CGAACCCA	0.167
GGCGTAGA	0.0225
ACGACGTA	0.414
ACGCCGTG	-0.146
CCATTAGC	-0.0326

Sequence	PBM E-score
GACCCGTA	0.24
AGTTTGGC	-0.00953
AACGACTG	0.393
ACGTTCTA	0.0664
TTATAGAA	-0.0153
CGCACGTC	0.00508
CACGACAA	0.09
AGCTACGG	0.112
CACGATGC	0.136
TGCGTAAA	0.228
GCCGTGCA	-0.305
GCCCGTAC	0.396
CCGAGTGA	0.196
AAGGTGTA	-0.0872
GACGTTCA	0.0272
CGTCGTAC	0.486
CTCCCGTC	0.121
ACGACGAG	0.38
AAACGTAT	0.319
CGTAAAAG	0.367
AATCGTCT	0.0505
CTTCGTCA	0.117
TGACGAAA	0.061
ACGATCGG	0.274
AGTAAACG	0.427

Sequence	PBM E-score
AAGACCTC	-0.2
CCTAGCCC	-0.222
AGGTGCTG	-0.371
ATACGACG	0.485
AGTACAGA	0.0225
GTACGGTA	0.385
TCCCCGGA	0.00406
CCGTAGCA	0.165
CAATACGG	0.0307
GCAGCGCA	-0.0703
AGCTCAAC	-0.0198
CCGTACGA	0.445
TCGAACCA	-0.029
CCTGTACC	-0.0544
AGCGTTTG	0.031
AAGAGGCT	-0.268
AATCGTCC	0.0602
CATACGGC	0.3
GTACGAAC	0.475
CCGTATTA	0.316
AAGTGGCC	-0.248
CTCACGAA	0.128
TAGGGATA	-0.165
AGCAATAG	-0.0955
GGTTCCGA	-0.00514

Sequence	PBM E-score
GTCTCGGA	0.242
ACCCCAGT	-0.0793
GTTACGAA	0.404
GAACGAGA	0.464
AACCGCGC	-0.0112
CCCGATCA	0.197
CACGTTAA	0.00208
AGATAGCT	-0.0945
AGCGAGTG	0.324
CGTCGTTA	0.374
AATATCTA	-0.0604
CGAAACGA	0.424
AAACGAGT	0.456
GGCGTATA	0.359
AAAATACG	0.372
ACAAATTC	0.0192
ACACATTA	0.031
GCGTTTCA	-0.0209
CTAAGCGC	0.0189
AAATTCTG	-0.0343
CGAGCAAC	0.168
CACAATTC	-0.0282
GGTTCCAC	-0.237
TGAGGTAA	-0.264
ACGACCGA	0.394

Sequence	PBM E-score
AAAATACC	0.0602
ATGCACCG	-0.0745
AGTACACG	0.238
ACGAGCTA	0.39
ACTGTACG	0.42
CCCCTCTA	-0.112
ATTCGGAC	0.163
AGAACCCA	-0.131
CGCGGCAC	0.0802
TGCTAACA	-0.0691
TGCGACAA	0.141
CGCTAACA	0.0557
CGCGCGGC	0.225
CACGTTTA	0.256
TGTATCAA	-0.0485
GCTTACGA	0.386
AGAAATAA	-0.0747
ATGATACC	0.146
AAGCCGAG	0.0901
CCCTACGG	-0.215
ACGAGTTC	0.319
AGCAACGC	0.0942
ACAACCGC	0.111
ATCGTTAC	0.264
GGTACGGA	0.413

Sequence	PBM E-score
GTCCAGCA	-0.169
AGCTCGTC	0.0121
ACGATCGC	0.327
ATCACTAA	-0.0903
CTAGAAGA	-0.0952
ATCAACCA	-0.154
GCTCAGGA	-0.107
CGTATGGA	0.383
GCACGGCA	-0.0485
CGTACGAG	0.473
GCGGGGAC	-0.152
CCAACGAC	0.0154
GCTTCGGA	0.121
AACGAATG	0.429
CATTACGA	0.289
AAGCGCGT	0.0575
ACAGTTCC	-0.0566
AATACGAG	0.457
CTACGGGC	-0.0464
CTAATGAG	-0.0357
AGACCGCA	-0.0494
AAGGTACG	0.434
ACAGACCA	-0.0504
TTACGGAA	0.266
AGCCTTAA	-0.0857

Sequence	PBM E-score
GCCGTTCA	0.229
GTACGAGA	0.482
GACGATGC	-0.0114
ATCCGTAC	0.363
GAAAAGAA	0.0308
CAATGACG	-0.147
ACCCGTAG	-0.142
ATTCAAGG	-0.157
ACGACAAG	0.334
AAACTGTG	-0.214
TCTTTACA	-0.132
GTCCTGGA	-0.225
CGCAGTAC	0.174
GCGACGGA	0.124
ACTCTACG	0.265
ACTTTTAT	-0.217
TCGTTCAA	0.448
CTCTACGC	0.00503
GATATGCC	-0.108
CTAACCGA	0.372
CGGTATAG	0.0179
AAGAACGG	0.243
